Measured values reported in the supplement of paper PMC10646978.
± gives the standard deviation.

Columns and labels:
Settings in all cases: modulator concentration 10 µM
[1] = system: RAW-Dual (murine macrophage reporter line); experiment: NF-kB reporter (SEAP) activity fold change vs agonist alone; higher = enhanced NF-kB activity
Outline: (§1)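 RAW-Dual murine macrophage reporter cells were plated at 50 000 per well in 384-well plates, pin-transferred compound to 10 μM final, and pre-incubated for 1 hour at 37 °C before a PRR agonist was added and the cells incubated overnight. NF-κB activity was read from supernatant SEAP with QUANTI-Blue at 620 nm absorbance, and IRF activity from Lucia luciferase with QUANTI-Luc by luminescence. Each signal was expressed as fold change by dividing by the mean agonist-only control on the same plate. Two replicate plates were averaged, with errors obtained by propagation.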

[2] = system: RAW-Dual (murine macrophage reporter line); experiment: IRF reporter (Lucia luciferase) activity fold change vs agonist alone; higher = enhanced IRF activity
Outline: as §1

[3] = system: RAW-Dual (murine macrophage reporter line); experiment: viability score (confluency relative to resting cells, overnight) (fraction); higher = more viable, active = viable (0.7 or more)
Outline: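 Overnight exposure to 10 μM final compound was carried out on RAW-Dual macrophages in 384-well plates. IncuCyte software generated two confluency masks over all wells imaged with IncuCyte. The viability score gives confluency in relation to resting cells. A compound met the cutoff if each mask exceeded 70% of resting cells.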

[4] = agonist: CpG ODN 1826 0.5 ug/mL

| Structure (SMILES) | NF-kB reporter [1, 4] | NF-kB reporter ([1]; agonist: LPS 0.1 ug/mL) | NF-kB reporter ([1]; agonist: MPLA […]) | IRF reporter ([2]; agonist: 3'3'-cGAMP 10 ug/mL) | IRF reporter ([2]; agonist: LPS 0.1 ug/mL) | IRF reporter ([2]; agonist: MPLA […]) | viability score [3] |
| --- | --- | --- | --- | --- | --- | --- | --- |
| CC(NCCC(c1ccccc1)c1ccccc1)c1ccccc1.Cl (centres undefined) | 0.274 ± 0.11 | 0.64 ± 0.047 | 0.67 ± 0.075 | 0.735 ± 0.058 | 0.929 ± 0.13 | 1 ± 0.13 | 0.204 (inactive) |
| CC(Oc1cccc(Cl)c1)C(=O)NCc1ccncc1 (centres undefined) | 0.955 ± 0.098 | 1.09 ± 0.071 | 1.07 ± 0.091 | 0.985 ± 0.057 | 1.24 ± 0.13 | 0.988 ± 0.11 | 1.02 (active) |
| O=C(CSc1ccc2ccccc2n1)NC1=NCCS1 | 0.89 ± 0.051 | 0.986 ± 0.062 | 0.972 ± 0.06 | 0.968 ± 0.033 | 1.2 ± 0.077 | 0.958 ± 0.23 | 1.01 (active) |
| Cc1oncc1C(=O)Nc1ccc(C(F)(F)F)cc1 | 2.06 ± 0.4 | 1.1 ± 0.16 | 1.09 ± 0.071 | 1.31 ± 0.045 | 1.12 ± 0.29 | 2.03 ± 0.2 | 0.357 (inactive) |
| O=C(O)c1cc(O)c(O)c(O)c1 | 0.306 ± 0.013 | 0.876 ± 0.078 | 0.749 ± 0.062 | 0.594 ± 0.03 | 1.16 ± 0.2 | 0.97 ± 0.27 | 1.02 (active) |
| O=c1oc2cc(O)ccc2s1 | 1.11 ± 0.088 | 1.02 ± 0.07 | 1.02 ± 0.026 | 0.911 ± 0.05 | 0.962 ± 0.067 | 0.827 ± 0.074 | 1 (active) |
| Cc1ccc(Nc2ccc(NC(=O)C(C)C)cc2)nn1 | 0.988 ± 0.042 | 0.993 ± 0.082 | 1.11 ± 0.07 | 1.05 ± 0.048 | 1.2 ± 0.26 | 1.29 ± 0.44 | 0.981 (active) |
| c1ccc(OCCOc2ccc(Nc3ccnc4cc5ccccc5cc34)cc2)cc1 | 0.294 ± 0.05 | 1.04 ± 0.067 | 1.8 ± 0.17 | 0.896 ± 0.035 | 1.48 ± 0.13 | 1.78 ± 0.17 | 0.23 (inactive) |
| CN(CC(=O)O)c1nc2ccc(OC(F)(F)F)cc2s1 | 0.821 ± 0.15 | 1.03 ± 0.13 | 0.736 ± 0.064 | 0.892 ± 0.048 | 0.941 ± 0.17 | 0.952 ± 0.14 | 1.01 (active) |
| Cc1cc(C)n(CCCN2C(=O)c3cccc4cccc(c34)C2=O)n1 | 0.926 ± 0.084 | 1.04 ± 0.083 | 0.955 ± 0.11 | 0.993 ± 0.054 | 1.09 ± 0.075 | 1.14 ± 0.088 | 1.01 (active) |
| O=C(NC1CC(=O)N(c2ccc(F)cc2)C1)c1ccc(Cl)cc1 (centres undefined) | 1.06 ± 0.054 | 1.11 ± 0.088 | 0.877 ± 0.039 | 0.944 ± 0.064 | 1.24 ± 0.11 | 1.2 ± 0.3 | 0.991 (active) |
| COCCCNC(=O)CSc1ccc(Cl)cc1 | 1.07 ± 0.17 | 0.974 ± 0.11 | 0.952 ± 0.13 | 0.889 ± 0.063 | 1.12 ± 0.28 | 1.1 ± 0.13 | 1 (active) |
| CCCCSc1nnc2c(n1)OC(c1cccc(C)n1)Nc1ccc(Br)cc1-2 (centres undefined) | 0.922 ± 0.073 | 1.05 ± 0.07 | 0.97 ± 0.045 | 0.985 ± 0.14 | 1.02 ± 0.068 | 0.921 ± 0.11 | 1 (active) |
| O=C1OC(CNS(=O)(=O)c2ccccc2Cl)CN1c1ccc(Cl)c(Cl)c1 (centres undefined) | 1.08 ± 0.078 | 1.22 ± 0.11 | 0.926 ± 0.058 | 1.13 ± 0.06 | 1.11 ± 0.068 | 1.08 ± 0.24 | 1.01 (active) |
| CC(/C=C1\SC(=S)N(CC(=O)O)C1=O)=C\c1ccccc1 | 0.7 ± 0.036 | 0.822 ± 0.093 | 1.05 ± 0.094 | 0.977 ± 0.048 | 1.4 ± 0.29 | 1.66 ± 0.52 | 0.962 (active) |
| CCOc1ccc(C=C2SC(=S)N(C)C2=O)cc1 | 0.96 ± 0.075 | 1.01 ± 0.072 | 0.905 ± 0.073 | 0.962 ± 0.049 | 1.39 ± 0.15 | 1.3 ± 0.23 | 1.01 (active) |
| C#CCN[C@@H]1CCc2ccccc21.CS(=O)(=O)O | 0.992 ± 0.1 | 1.03 ± 0.12 | 1.03 ± 0.031 | 0.933 ± 0.087 | 0.913 ± 0.03 | 0.849 ± 0.1 | 0.996 (active) |
| CCCC1=NN(c2ccc([N+](=O)[O-])cc2)C(=O)C1=CNC1CC1 | 0.833 ± 0.066 | 1.15 ± 0.065 | 0.934 ± 0.056 | 0.999 ± 0.043 | 1.49 ± 0.12 | 1.18 ± 0.2 | 1.01 (active) |
| COc1ccc(-c2cc(C(F)(F)F)n3nc(C(=O)Nc4cc(OC)c(OC)c(OC)c4)c(Cl)c3n2)cc1OC | 0.885 ± 0.081 | 1.01 ± 0.089 | 0.795 ± 0.058 | 0.566 ± 0.14 | 1.27 ± 0.19 | 1.1 ± 0.12 | 1.01 (active) |
| CCN1C(=O)C(=Cc2cc(Br)ccc2OCCOc2ccccc2Cl)SC1=S | 0.714 ± 0.064 | 0.899 ± 0.11 | 1.1 ± 0.096 | 0.982 ± 0.057 | 1.14 ± 0.086 | 1.18 ± 0.12 | 1.02 (active) |
| CC(=O)SCC(Cc1ccccc1)C(=O)NCC(=O)OCc1ccccc1 (centres undefined) | 1.01 ± 0.075 | 0.997 ± 0.07 | 0.99 ± 0.045 | 0.967 ± 0.08 | 0.76 ± 0.027 | 0.785 ± 0.087 | 1 (active) |
| O=C(Oc1coc(CSc2ncccn2)cc1=O)c1ccc([N+](=O)[O-])cc1 | 0.972 ± 0.16 | 1.15 ± 0.13 | 1.03 ± 0.15 | 0.996 ± 0.03 | 1 ± 0.22 | 1.03 ± 0.1 | 0.986 (active) |
| COc1ccc(C2CC(=O)C(=Cc3c[nH]c4ccccc34)C(=O)C2)cc1 (centres undefined) | 0.91 ± 0.055 | 1.04 ± 0.11 | 0.905 ± 0.08 | 0.76 ± 0.04 | 1.25 ± 0.11 | 1.1 ± 0.13 | 0.991 (active) |
| CC(C)NC[C@H](O)COc1ccc(CCOCC2CC2)cc1.Cl | 1.15 ± 0.1 | 1.07 ± 0.16 | 1.11 ± 0.037 | 0.871 ± 0.11 | 0.987 ± 0.09 | 0.868 ± 0.12 | 1 (active) |
| COC(=O)Nn1cnnc1 | 1.03 ± 0.17 | 1.08 ± 0.087 | 0.97 ± 0.095 | 0.984 ± 0.025 | 1.25 ± 0.22 | 1.39 ± 0.24 | 1 (active) |
| C[C@H](NC(=O)C(=O)Nc1ccccc1C(C)(C)C)C(=O)N[C@@H](CC(=O)O)C(=O)COc1c(F)c(F)cc(F)c1F | 1.32 ± 0.33 | 0.434 ± 0.023 | 1.69 ± 0.12 | 0.51 ± 0.037 | 0.839 ± 0.14 | 1.07 ± 0.14 | 0.606 (inactive) |
| CC(c1ccccc1)c1nnc(NC(=O)c2ccco2)s1 (centres undefined) | 0.853 ± 0.29 | 1.12 ± 0.12 | 1.04 ± 0.1 | 0.906 ± 0.027 | 1.13 ± 0.23 | 1.3 ± 0.32 | 0.968 (active) |
